A selection: hits, their analogues and other compounds. The true share with any hit is near 2.4%.
TGFb SMAD3 inh = blocks TGF-b signaling | Potency, µM (doses to about 46.1 µM), for inactives: at the highest dose activity, negative = inhibition, actives largely listed as inhibitors | HepG2 CAGA-GFP TGF-b/SMAD3 reporter, GFP fluorescence, 18 h; TGF-beta stimulated, 500 pg/mL final | 410,000 tested, 1.2% active; also: % is scaled to controls: 0 for no effect and ±100 for the full control effect; nearly all actives have a fitted effect of over 65% in size
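Using HEPG2 CAGA-GFP reporter cells at 1000 cells/well, we pinned test compounds, stimulated with recombinant TGF-beta (500 pg/mL final) and measured total well GFP after 18 h.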
Anesthetic bind = candidate novel general anesthetic via apoferritin binding. 350,000 tested, 0.074% active. Potency, µM (series often up to 77.5 µM), without a hit: at the top dose activity change, negative = displacement, hits mostly inhibitors. apoferritin/1-aminoanthracene competitive binding, fluorescence; also: % is scaled to controls: 0 for no effect and ±100 for the full control effect; nearly all actives have a fitted effect of over 20% in size
Target sequence (P02791 2-175 limits assumed): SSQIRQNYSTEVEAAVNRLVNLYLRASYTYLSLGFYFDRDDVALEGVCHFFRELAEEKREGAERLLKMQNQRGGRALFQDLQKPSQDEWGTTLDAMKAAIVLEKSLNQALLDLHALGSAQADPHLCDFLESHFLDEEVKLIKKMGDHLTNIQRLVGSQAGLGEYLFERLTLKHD
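Read-out: endpoint 1-AMA fluorescence, excitation 380 nm and emission 535 nm, after compounds sit 10 min at room temperature with 10 uM horse-spleen apoferritin in 50% saturated 1-AMA/PBS. Values come from four-parameter Hill fits.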
HepG2 tox-1 = HepG2 cytotoxicity, counter-screen for TGF-b inhibitors; HepG2 CAGA-GFP viability, ATP luminescence, 18 h; Potency, µM (titrated, usually from 46.1 µM), for inactives: at the highest dose activity change, negative = cytotoxicity, actives largely listed as cytotoxic; 410,000 tested, 0.76% active; AID 588856
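HepG2 CAGA-GFP cells (1000/well, DMEM with 1% FBS) received compound, then TGF-beta at 500 pg/mL final, and were incubated 18 hours at 37 degrees C. Viability was read by CellTiter-Glo luminescence. Media-only wells were set as complete cell-killing and DMSO as no toxicity.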
ATXN viability = cell viability loss in ATXN counter-screen. S2 cells (HEK-293 line with an ATXN2-luciferase reporter) viability, CellTiter-Fluor protease fluorescence, 24 h. Potency, µM (series often up to 56.7 µM), hits mostly cytotoxic. 400,000 tested, 0.49% active. AID 651635; also: nearly all actives have a fitted effect of over 40% in size
ATXN2 expr inh = reduces ATXN2 reporter expression in HEK-293 cells; HEK-293 ATXN2-luciferase reporter, luminescence, 24 h; Potency, µM (series often up to 57 µM), inactives show at the highest dose activity change, negative = inhibition, actives largely listed as inhibitors; 360,000 tested, 0.72% active; AID 1745845; also: % is scaled to controls: 0 for no effect and ±100 for the full control effect; nearly all actives have a fitted effect of over 55% in size
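qHTS (up to 57 uM final) was run with 24 h compound exposure of reporter cells at 37 °C. Each well was multiplexed: SteadyGlo luminescence measured ATXN2-luciferase expression after a fluorogenic Gly-Phe-AFC viability readout (25 uM final).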
TGFb CAGA inh = TGF-b pathway inhibition, cherry-pick retest; HepG2 CAGA-GFP TGF-b reporter, GFP fluorescence, 18 h; cells stimulated with TGF-beta, 500 pg/mL; shares compounds with TGFb SMAD3 inh; 1,600 tested, 63% active; Potency, µM (top dose mostly 46.1 µM), inactives show at the highest dose activity, negative = inhibition, hits mostly inhibitors; also: % is scaled to controls: 0 for no effect and ±100 for the full control effect; nearly all actives have a fitted effect of over 65% in size
HepG2 tox-2 = counter-screen for TGF-b inhibitors: cytotoxicity in HepG2 cells | shares compounds with TGFb SMAD3 inh | HepG2 CAGA-GFP viability, ATP luminescence, 18 h; cells stimulated with TGF-beta, 500 pg/mL | Potency, µM (highest dose often 46.1 µM), without a hit: at the highest dose activity, negative = cytotoxicity, most hits filed as inhibitors | 1,600 tested, 27% active | AID 720535; also: % is scaled to controls: 0 for no effect and ±100 for the full control effect; nearly all actives have a fitted effect of over 70% in size
CCL64 TGFb inh = TGF-b inhibition, CCL64 orthogonal assay | shares compounds with TGFb SMAD3 inh | CCL64 CAGA-GFP reporter, TGF-b stimulated, GFP fluorescence, 18 h | Potency, µM (doses to about 46.1 µM), for the others: at the top dose activity, negative = inhibition, hits mostly inhibitors | 1,600 tested, 41% active | AID 720536; also: nearly all actives have a fitted effect of over 65% in size
COP TGFb inh = validation of TGF-b inhibitors in HepG2 COP promoter reporter; shares compounds with TGFb SMAD3 inh; HepG2 COP-GFP TGF-b reporter, GFP fluorescence, 18 h; cells stimulated by added recombinant TGF-beta; Potency, µM (highest dose often 46.1 µM), for the others: at the top dose activity, negative = inhibition, actives largely listed as inhibitors; 1,600 tested, 3% active; AID 720537; also: nearly all actives have a fitted effect of over 70% in size
* hit, by the source's call; i = inactive; u = inconclusive; x = no result shown. Calls follow the shape of the dose curve; as a rule, active = well fitted curve in the direction sought with a large enough effect; inconclusive = small, poorly fitted or top-dose-only effect, or another doubt; inactive = no such curve, though single readings can be large; an effect the other way counts as inactive or inconclusive. Potency is read from the fitted curve at half-maximal effect.

SMILES	TGFb SMAD3 inh	Anesthetic bind	HepG2 tox-1	ATXN viability	ATXN2 expr inh	TGFb CAGA inh	HepG2 tox-2	CCL64 TGFb inh	COP TGFb inh
O=C(NCCc1c[nH]c2ccccc12)OCCCCOC(=O)NCCc1c[nH]c2ccccc12	10µM*	x	-42.2%	17.8µM*	u	u	16.4µM*	18.4µM*	41.3%
CCCCCCCCCCCCc1ccc(S(=O)(=O)Nc2nncs2)cc1	x	x	x	x	3.4%	x	x	x	x
COc1ccccc1NC(=O)CSc1nnnn1-c1ccccc1OC	9.3%	-5.6%	1.3%	i	-8.9%	x	x	x	x
Cc1ccccc1-c1cc(C(=O)Nc2sc(C(=O)OC(C)C)c(C)c2C#N)c2ccccc2n1	3.55µM*	u	-34.5%	u	u	5.17µM*	1.46µM*	5.8µM*	55.0%
C/C(Cn1nnc([N+](=O)[O-])n1)=N\NC(=O)c1ccccc1O	-41.9%	5.0%	-19.4%	i	-29.1%	x	x	x	x
c1coc(CNc2ncnc3c2nc2n3CCCC2)c1	-28.1%	x	-9.4%	x	x	x	x	x	x
CCOc1ccc(/C=C2\SC(=S)N(NS(=O)(=O)c3ccccc3)C2=O)cc1OC	-15.0%	8.4%	-28.1%	i	x	x	x	x	x
O=C1C(Nc2ccccc2)=C(NS(=O)(=O)c2ccccc2)C(=O)c2ccccc21	6.31µM*	-1.8%	-53.7%	i	3.6%	u	-29.0%	3.5%	2.2%
Brc1ccc[n+](CCC2CCCCC2)c1	-0.6%	x	-8.9%	x	x	x	x	x	x
COc1cccc(NC(=O)COC(=O)c2ccccc2C(=O)N(C)c2ccccc2)c1	-4.3%	x	-4.7%	u	-11.6%	x	x	x	x
Cc1cc(C)c2nc(N(CCCN(C)C)C(=O)c3ccc(S(=O)(=O)N4CCCCCC4)cc3)sc2c1	15.8µM*	x	-74.3%	i	u	x	x	x	x
CC(NC(=O)C1CCN(CCOc2ccc(Cl)cc2)CC1)c1cccc2ccccc12 (stereo not given)	6.31µM*	x	11.2µM*	u	u	25.9µM*	18.4µM*	u	-27.0%
O=C(CSc1n[nH]c(-c2ccncc2)n1)Nc1ccccn1	11.2µM*	-1.8%	0.3%	i	-13.4%	16.4µM*	-0.6%	u	-14.7%
Cc1ccc(S(=O)(=O)Nc2ccccc2C(=O)Nc2nc(-c3ccc(F)cc3)cs2)cc1	5.62µM*	-11.5%	-34.4%	u	u	5.17µM*	5.8µM*	5.17µM*	93.6%
COc1ccccc1CCNc1ncnc2sc(C(=O)N3CCCC3)c(C)c12	x	x	x	i	x	x	x	x	x
